GLP1R ag – qHTS of GLP-1 Receptor Agonists. Glucagon-like peptide 1 receptor (Homo sapiens), P43220. AID 624172, 2012. 0.007% of 380,000 active. HEK293 GLP-1R CRE-luciferase, luminescence, 4-6 h; cells express a hypersensitive GLP-1R form. Potency, µM (top dose mostly 45.6 µM), for inactives: at the highest dose activation, hits mostly activators; also: potency is read from the fitted curve at half-maximal effect; % of control where 0% means no effect
Target sequence (P43220 whole entry, looked up): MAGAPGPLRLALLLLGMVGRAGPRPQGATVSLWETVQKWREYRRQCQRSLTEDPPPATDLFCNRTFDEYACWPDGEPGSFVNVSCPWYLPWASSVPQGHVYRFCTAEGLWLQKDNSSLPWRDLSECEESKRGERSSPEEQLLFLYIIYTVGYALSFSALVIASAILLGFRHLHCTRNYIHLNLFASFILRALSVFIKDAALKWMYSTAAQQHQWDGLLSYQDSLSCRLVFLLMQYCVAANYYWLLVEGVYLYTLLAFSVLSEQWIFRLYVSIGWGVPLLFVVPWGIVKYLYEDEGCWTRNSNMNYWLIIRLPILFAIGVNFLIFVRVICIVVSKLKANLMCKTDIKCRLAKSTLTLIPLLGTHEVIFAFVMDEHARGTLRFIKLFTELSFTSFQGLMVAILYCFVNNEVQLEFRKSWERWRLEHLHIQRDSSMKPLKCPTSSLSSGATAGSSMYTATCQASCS
TRPML1 ag – qHTS for Agonists of the Human Mucolipin Transient Receptor Potential 1 (TRPML1). Mucolipin-1 (Homo sapiens), Q9GZU1. TRPML1-expressing cells, Ca2+ dye fluorescence, FDSS. activation, % (test concentration not listed). 0.12% of 410,000 active; in the data active = activation above about 50%; inconclusive = mostly about 30% to 49%; also: 0% is about no effect
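Kinetic FDSS Ca2+ read in Tet-induced TRPML1-DL cells (ABD Ca8 dye plus quencher, 45-90 min RT loading): baseline, then compound, then 110 s agonist window; EC80 agonist 54-4 at 4uM final added afterwards for a 110 s antagonist window.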
HEK293 tox – qHTS of GLP-1 Receptor Inverse Agonists: Cytotox Screen. HEK293 cAMP-luciferase reporter cells, luminescence, 24 h. Potency, µM (series often up to 38.3 µM), inactives show at the top dose activity change, negative = inhibition, most hits filed as inhibitors. 0.13% of 410,000 active;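 also: loss of luciferase light is scored as toxicity; potency is read from the fitted curve at half-maximal effect; % is scaled to controls: 0 for no effect and ±100 for the full control effect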
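Luminescence readout: signal drop marks cytotoxicity. Plated cells grew 12 h at 37 °C, 5% CO2, received 23 nL compound for 24 h, then got luciferase reagent, read after 12 min at RT.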
TRPML1 inh – qHTS for Inhibitors of the Human Mucolipin Transient Receptor Potential 1 (TRPML1) | Mucolipin-1 (Homo sapiens), Q9GZU1 | TRPML1-inducible cells, Ca2+ dye fluorescence, FDSS; active compounds read low; inhibition of EC80 agonist-evoked calcium signal | activity change, negative = inhibition, % (concentration not given with the values) | 0.02% of 390,000 active; in the data active = activity change below about -50%; inconclusive = between about -30% and that limit;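 also: stimulus is agonist 54-4 at its EC80 concentration; % is scaled to controls: 0 for no effect and ±100 for the full control effect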
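Tet-induced TRPML1-DL cells loaded with Ca8 no-wash calcium dye were read kinetically on FDSS. Compound addition was followed by EC80 agonist 54-4 (4 uM final); inhibition was read over 110 s.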
GLP-1R inv ag – qHTS of GLP-1 Receptor Inverse Agonists (Inhibition Mode); Glucagon-like peptide 1 receptor (Homo sapiens), P43220; HEK293 GLP-1R CRE-luciferase, luminescence, 24 h; GLP-1R form is constitutively active; Potency, µM (doses to about 38.3 µM), for the others: at the top dose activity change, negative = inhibition, hits mostly inhibitors; 1.6% of 410,000 active; also: potency is read from the fitted curve at half-maximal effect; % is scaled to controls: 0 for no effect and ±100 for the full control effect; nearly all actives have a fitted effect of over 55% in size
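Constitutively active GLP-1R drives a cAMP-responsive luciferase in stably transfected HEK293 cells; test compounds are added after overnight (12 h) attachment and left 24 hr, and signal loss in luminescence marks inhibition.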
* hit, by the source's call; i = inactive; ? = inconclusive; . = no result given. Hits are enriched below; roughly 1.8% of the tested compounds scored in any of these assays. Unless noted, calls follow the shape of the dose curve; as a rule, active = well fitted curve in the direction sought with a large enough effect; inconclusive = small, poorly fitted or top-dose-only effect, or another doubt; inactive = no such curve, though single readings can be large; an effect the other way counts as inactive or inconclusive.

SMILES	GLP1R ag	TRPML1 ag	HEK293 tox	TRPML1 inh	GLP-1R inv ag
Cc1ccc2c(CC(=O)N(Cc3ccc(Cl)cc3)Cc3ccco3)coc2c1	.	5	-1%	40	?
Cc1ccc(C(CC(=O)NCCCN(C)C)c2ccc(OC(C)C)cc2)cc1 (configuration not stated)	8%	1	-17%	11	11µM*
Cc1ccc(C)c(N2CCN(C(=S)Nc3ccc4nc(N5CCOCC5)cc(C)c4c3)CC2)c1	-1%	1	10%	17	?
Cc1ccc(C(=O)N(CCCN(C)C)c2nc3ccc(Cl)cc3s2)cc1C	17%	2	?	23	6.3µM*
COc1ccc(Br)cc1CNC(=O)CCCc1cn(C)c2ccccc12	5%	1	-6%	-7	22µM*
COc1cccc(NC(=O)CN(C)C(=O)C(Sc2ccccc2)c2ccccc2)c1 (configuration not stated)	5%	3	-10%	22	11µM*
Cc1ccc2nc(C3CCCN(C(=S)Nc4cccc(C)c4C)C3)[nH]c2c1 (configuration not stated)	-8%	0	11µM*	-10	?
O=C1/C(=C/c2ccccc2)SC(=S)N1CCCC(=O)N1CCCCC1CCO (configuration not stated)	-3%	0	0%	-2	5µM*
COc1ccc(-c2nc3sc(CCNC(=O)c4ccc(C(C)(C)C)cc4)c(C)n3n2)cc1	2%	0	2%	1	4%
Cc1ccc(C)c(CSc2nc3c([nH]c4ccccc43)c(=O)n2C)c1	.	0	5%	-22	8%
COc1ccc(-c2nsc(NC(=O)c3ccccc3Br)n2)cc1	.	2	-2%	-1	-8%
CC(NCC(=O)NC(=O)NC1CCCC1)c1ccc(Cl)cc1Cl (configuration not stated)	8%	0	-7%	18	10µM*
CC(C)(C)OC(=O)N(CCc1ccccc1)Cc1cccc(OCc2cccc(NC(=O)C3CCC3)c2)c1	-2%	3	7%	17	?
CCOC(=O)N1CCC(N(CCN(C)C)C(=S)Nc2cccc(C)c2)CC1	-3%	0	-14%	10	1%
CCC(C)Sc1cc(-c2nc3ccc(C)cn3c2NCc2ccccc2)ccc1OC (configuration not stated)	-6%	1	-18%	71	?
Clc1ccc(Nc2nnc(Cc3ccncc3)c3ccccc23)cc1	4%	.	.	.	.
Cc1cccc(OC(=O)c2nc(SCc3ccccc3F)ncc2Cl)c1	.	1	4%	100	-6%
O=S(=O)(c1ccc2c(c1)CCC2)N1CCN(c2nc(-c3ccccc3)nc3ccccc23)CC1	.	0	.	.	.
COc1ccc(S(=O)(=O)Nc2cccc3cccnc23)cc1	.	3	.	2	.
Cc1ccc(-c2ccc(/C=C3\SC(N4CCOCC4)=NC3=O)o2)cc1	5%	5	71%	3	4.5µM*
Fc1ccc2c(c1)Sc1ccc(Cl)cc1CC2N1CCN(CCC2OCCO2)CC1 (configuration not stated)	17%	0	?	-7	3.5µM*
CCCCCCCCCCCCCCCC[n+]1ccc(C)cc1	.	6	.	.	.
O=C(OCc1ccccc1)N(CCCCN(CCCNCc1ccccc1)C(=O)OCc1ccccc1)CCCNCc1ccccc1	-5%	0	?	-8	2.8µM*
CN1C(=S)N(c2cccnc2)C(=O)/C1=C\c1ccc(C(C)(C)C)cc1	-5%	3	22%	1	11µM*
O=C(O)c1ccccc1N/N=C\c1ccnc2ccccc12	-40%	1	54%	-19	4.5µM*
SMILES	GLP1R ag	TRPML1 ag	HEK293 tox	TRPML1 inh	GLP-1R inv ag
CCCCNc1ccc(C(F)(F)F)cc1S(=O)(=O)NCCc1ccc(F)cc1	-1%	0	4%	7	?
CCOc1ccc(NC(=O)C2C3CC/C=C\CCC32)cc1 (configuration not stated)	5%	0	-6%	20	-27%
CCOc1cc(CNCCO)cc(Br)c1OCc1ccccc1Cl	-12%	1	?	-6	?
CN(C)CCCNc1oc(-c2cccc(Cl)c2)nc1C#N	-2%	1	-2%	-3	6.3µM*
CCCNC(=O)Cn1nc(-c2ccc(C)c(C)c2)c2cnc3ccc(OC)cc3c21	.	0	25%	-9	15%
Cc1cccc(Cn2cc(C(=O)Nc3ccc(S(N)(=O)=O)cc3)ccc2=O)c1	-7%	0	2%	3	12%
COc1ccc(CC(=O)N2CCC(Nc3nc4ccccc4n3Cc3ccc(F)cc3)CC2)cc1	-8%	0	-17%	-2	8.9µM*
CC12C(=O)N(c3nccs3)C(=O)C1(C)C1CCC2O1 (configuration not stated)	3%	0	?	-7	?
CC(C)(C)OC(=O)N1CCC(c2nnc(SCc3cccc(Cl)c3)o2)CC1	9%	2	-1%	-6	?
CC(C)(C)c1cc(C(=O)N/N=C/c2ccc(O)cc2)n(-c2ccccc2)n1	-4%	1	9%	-7	2µM*
O=C(Nc1ccc(OC(F)(F)F)cc1)Nc1cccc([N+](=O)[O-])c1	-15%	1	5.6µM*	-9	2.5µM*
CC(C)=CCCC(C)CN1CCC(N2CCC(C(=O)N3CCOCC3)CC2)CC1 (configuration not stated)	0%	1	-3%	-2	2.5µM*
C/C(=N\NC(N)=S)c1ccc2c(c1)OCCO2	16%	0	-101%	-12	?
COc1ccc(C(CNC(=O)C(C)(C)Oc2ccc(Cl)cc2)N2CCCCC2)cc1 (configuration not stated)	-1%	0	?	-28	?
COCCN=c1scc(-c2ccccc2)n1/N=C/c1c[nH]c2ccccc12	14%	1	-9%	10	4µM*
O=C(Nc1ccc(OC(F)F)cc1)Nc1cccc(C(F)(F)F)c1	-5%	2	?	21	4.5µM*
COc1ccc(Br)cc1[C@H]1[C@@H]2C=CCC[C@@]2(C)C(=O)N1Cc1ccccc1	5%	0	-15%	-4	4.5µM*
CCN1c2ccccc2-n2cccc2C12CCN(C(=O)Nc1ccccc1Br)CC2	.	1	0%	-8	10µM*
C/C(=N\NC(=O)c1ccc(Br)cc1)C1C(=O)c2ccccc2C1=O	-8%	0	10µM*	6	?

Bioassay records from PubChem BioAssay.
